High-throughput results from PubChem.
Most compounds without a hit are left out; they make up all but 32% or so of the library.
CYP2C9 inhib – human CYP2C9 inhibition; P11712; inhibition, % at 5 µM; hit rate 20% among 96,000; CYP2C9 Supersomes, luciferin-H conversion, luminescence;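 active means blocking of liver enzyme CYP2C9 beyond about 50% at 5 µM, limit read from the data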
PostGolgi ctrl – growth of the yeast control strain, post-Golgi counter-screen; inhibition, % at 10 µM; efflux-deficient yeast background strain, growth absorbance A615, 16 h; hit rate 5% among 98,000; AID 738
CYP2C9 activ – CYP2C9 (human) activation; P11712; recombinant CYP2C9, luciferin-H conversion, luminescence; stronger effect = higher value; factor 1 = untreated enzyme, 0 = blocked; activation factor at 5 µM; hit rate 1.4% among 96,000;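 active means activation factor of 2 or more for CYP2C9 at a 5 µM dose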;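 further: 0 = sulfaphenazole-blocked wells and 1 = vehicle-only wells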
CYP2C19 inh – inhibitors of human CYP2C19; P33261; CYP2C19 Supersomes, luciferin-H EGE luminescence, 30 min; AID 778; inhibition, % at 5 µM; hit rate 21% among 96,000;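 active means CYP2C19 inhibition above a set limit at 5 µM in the primary screen, cut at about 50% in these data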;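 further: plate controls were negative control wells for no effect and 2.5 mM tranylcypromine positive control for full effect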
Target sequence (P33261 whole entry, looked up): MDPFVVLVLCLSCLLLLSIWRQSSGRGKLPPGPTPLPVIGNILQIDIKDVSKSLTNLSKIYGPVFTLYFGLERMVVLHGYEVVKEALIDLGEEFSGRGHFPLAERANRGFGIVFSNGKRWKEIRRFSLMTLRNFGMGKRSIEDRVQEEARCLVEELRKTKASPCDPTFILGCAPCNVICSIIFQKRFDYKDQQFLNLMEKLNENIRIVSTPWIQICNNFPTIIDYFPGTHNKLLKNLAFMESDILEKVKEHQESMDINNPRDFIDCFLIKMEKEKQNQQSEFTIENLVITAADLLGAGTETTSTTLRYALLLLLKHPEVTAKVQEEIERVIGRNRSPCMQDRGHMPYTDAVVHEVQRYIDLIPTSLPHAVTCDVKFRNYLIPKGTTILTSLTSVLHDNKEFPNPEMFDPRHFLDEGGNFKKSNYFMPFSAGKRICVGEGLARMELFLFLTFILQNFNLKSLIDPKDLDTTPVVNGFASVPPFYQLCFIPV
CYP2C19 activ – cytochrome P450 2C19 (human) activation; recombinant CYP2C19, luciferin-H EGE luminescence; stronger effect = higher value; 0 = fully inhibited enzyme, 1 = untreated enzyme; 96,000 tested, under 10 active; AID 1025; activation factor at 5 µM;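 active means activation factor of at least 2 at 5 µM in the primary screen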;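 further: 0 = wells with 2.5 mM tranylcypromine and 1 = vehicle-only wells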
PostGolgi yeast – growth inhibition of a yeast mutant, post-Golgi transport screen | post-Golgi transport phenotypic cell assay | inhibition, % at 10 µM | hit rate 0.9% among 98,000;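 further: yeast cells grown in 1536-well plates; yeast grown about 18 h at 30C before absorbance read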
Active calls of the source: *; . = not tested or not shown. Unless noted, no stated cut-off is given here; in the data, active means inhibition above about 30%; inactive means the rest.

SMILES | CYP2C9 inhib | PostGolgi ctrl | CYP2C9 activ | CYP2C19 inh | CYP2C19 activ | PostGolgi yeast
CCc1c(C)nc2ncnn2c1N1CCCC(C(=O)NCCc2ccccc2)C1 (stereo not drawn) | 35.1 | 9.0 | 0.6 | -2.5 | 1 | 0.5
O=C1c2ccsc2SCCN1Cc1cccc(Cl)c1 | 39.7 | 23.6 | 0.6 | 44.8 | 0.6 | 0.5
CCOc1ccc(NC(=O)Cn2nnc(C(=O)NCc3ccccc3OC)c2N)cc1 | -113.1 | -7.3 | 2.1* | 12.2 | 0.9 | -6.3
O=S(=O)(NC(=NC1CCCC1)C(F)(F)F)c1ccccc1 | -40.6 | 24.8 | 1.4 | 65.6* | 0.3 | -0.6
Cc1ccc(-c2nnn(CC(=O)N(CC(=O)NC3CCCC3)c3cnc4ccccc4c3)n2)o1 | 76.6* | -1.4 | 0.2 | 44.4 | 0.6 | 8.2
Clc1ncccc1-c1nc2ccccc2n1Cc1ccccc1 | 20.8 | 2.9 | 0.8 | 24.6 | 0.8 | 8.3
Cc1cc(C)nc(NS(=O)(=O)c2ccc(Br)s2)c1 | 15.8 | 7.1 | 0.8 | 52.0* | 0.5 | 12.0
CC1CCCCN1Cc1nc2c(c(=O)n(C)c(=O)n2C)n1CCc1ccccc1 (stereo not drawn) | 30.6 | 37.9* | 0.7 | 19.1 | 0.8 | -4.8
CC(=O)c1ccc(NC2OC(C)C(O)C(O)C2O)cc1 (stereo not drawn) | -6.3 | -2.2 | 1.1 | -3.9 | 1 | -4.2
Cc1c(C(=O)NCc2ccccn2)sc2nc(-c3ccc(F)cc3)cn12 | 62.6* | 4.3 | 0.4 | -1.7 | 1 | -5.2
Oc1ccccc1CNn1cnnc1 | -12.5 | 9.7 | 1.1 | -12.4 | 1.1 | -2.6
CS(=O)(=O)N(CC(N)=O)c1ccc2c(c1)OCO2 | -13.9 | 4.8 | 1.1 | -8.2 | 1.1 | 2.7
COc1ccc(C(C)NC(=O)C2CCCO2)cc1OC (stereo not drawn) | -3.2 | 10.9 | 1 | 5.0 | 0.9 | -5.6
O=C(c1cccs1)N(CC1CCCO1)c1nc(-c2ccccc2)cs1 (stereo not drawn) | 88.9* | 12.4 | 0.1 | 95.3* | 0 | 0.3
CCN1/C(=C/C(C)=O)Sc2ccc(OC)cc21 | 24.2 | 24.9 | 0.8 | 36.6 | 0.6 | 1.1
CCOC(=O)C1=C(C)NC(=O)NC1c1cccc(OC)c1OCc1ccccc1Cl (stereo not drawn) | 9.3 | 4.4 | 0.9 | 24.1 | 0.8 | 7.9
CCc1cccc(NC(=O)CSC2=NS(=O)(=O)c3ccccc32)c1 | 13.1 | 2.6 | 0.9 | 24.1 | 0.8 | -6.6
CCOc1ccc(N2C(=O)CC(SC(=NC)Nc3cccc(F)c3)C2=O)cc1 (stereo not drawn) | 35.0 | -6.8 | 0.7 | 18.2 | 0.8 | -6.8
CC1CC(C)CN(C(=O)Cn2c(=O)n(CCCCC(=O)NCc3ccco3)c(=O)c3ccccc32)C1 (stereo not drawn) | 79.1* | 0.3 | 0.2 | 29.4 | 0.7 | 12.8
COCCNc1nc(SCc2ccccc2)nc2sc3c(c12)CCC3 | 39.6 | 14.9 | 0.6 | 28.1 | 0.7 | 1.4
CCOC(=O)N1CCN(C(=O)/C(=C/c2ccccc2OC)NC(=O)c2ccccc2)CC1 | 13.8 | 4.6 | 0.9 | 10.5 | 0.9 | 2.3
COc1ccc(NS(=O)(=O)c2ccc3oc(Nc4ccc5c(c4)OCCO5)nc3c2)cc1 | 96.3* | 13.3 | 0 | 51.3* | 0.5 | -6.9
O=C1c2ccccc2C(=O)N1CC(O)Cn1nnc2ccccc21 (stereo not drawn) | 34.2 | 3.4 | 0.7 | 58.9* | 0.4 | -5.0
COc1ccccc1CNC(=O)N[C@@H](Cc1ccccc1)C(=O)O | 21.4 | -0.3 | 0.8 | 70.4* | 0.3 | -1.0
COc1ccc2c(c1)CCc1c(C(=O)N3CC4(C)CC3CC(C)(C)C4)noc1-2 (stereo not drawn) | 4.0 | 37.6* | 1 | -9.5 | 1.1 | -6.6
SMILES | CYP2C9 inhib | PostGolgi ctrl | CYP2C9 activ | CYP2C19 inh | CYP2C19 activ | PostGolgi yeast
O=C(CC(NS(=O)(=O)c1ccc(Cl)cc1)c1ccco1)NCc1ccco1 (stereo not drawn) | 43.9 | 5.4 | 0.6 | 61.3* | 0.4 | -2.2
COC(=O)c1ccccc1NS(=O)(=O)c1ccc(F)cc1 | . | 5.4 | . | . | . | -12.4
Cc1cc(SCC(=O)c2cccs2)nc2c(C)cccc12 | -16.6 | 13.2 | 1.2 | 16.6 | 0.8 | -9.4
COc1ccc(S(=O)(=O)c2c(N)n(Cc3ccco3)c3nc4ccccc4nc23)cc1 | 48.2 | 13.1 | 0.5 | 36.6 | 0.6 | -2.0
COC(=O)c1cnn(-c2cc(Oc3cccc(C)c3)ncn2)c1N | 69.9* | 8.4 | 0.3 | 34.7 | 0.7 | 2.4
Cc1cccc(N2CCN(C(=O)CCNS(=O)(=O)c3ccc4c(c3)CCC(=O)N4)CC2)c1C | 58.5* | 0.9 | 0.4 | -2.8 | 1 | -1.4
CCc1cccc(CC)c1NC(=O)CN1CCN(c2ccccc2)CC1 | 82.8* | 22.8 | 0.2 | 65.6* | 0.3 | -1.9
CCOC(=O)c1c(N2C(=O)C=CC2=O)sc(C)c1C | 19.4 | 11.5 | 0.8 | 9.4 | 0.9 | -2.2
COc1cc(CN2CCC(C(=O)N3CCCC(C)C3)CC2)cc(Br)c1O (stereo not drawn) | -11.1 | 6.9 | 1.1 | -8.4 | 1.1 | 4.6
Cc1cccc(-c2noc(CCC(=O)Nc3ccccc3)n2)c1 | 75.0* | 18.7 | 0.3 | 92.5* | 0.1 | -4.8
CS(=O)(=O)N(CC(=O)Nc1ccccc1C(=O)NCc1ccccc1)c1ccc2c(c1)OCCO2 | 94.1* | -2.0 | 0.1 | 36.1 | 0.6 | -11.8
CCCCNc1nc(CC)c2c(c1C#N)CCCC2 | 38.1 | 8.0 | 0.6 | 25.5 | 0.7 | 2.5
COc1ccccc1C1SCCN1S(=O)(=O)c1cccc(C(F)(F)F)c1 (stereo not drawn) | -63.4 | -3.0 | 1.6 | 31.0 | 0.7 | -3.5
CC1CN(C(=O)CSc2nnc3c(Cl)cc(Cl)cn23)CC(C)O1 (stereo not drawn) | 5.7 | -0.7 | 0.9 | -5.5 | 1.1 | -3.0
CCOC(=O)c1oc2ccc(Br)cc2c1CSc1nnc(C)s1 | 59.3* | 13.9 | 0.4 | 53.8* | 0.5 | 4.1
CCOC(=O)N1CCC(NC(=O)c2cc(C(=O)Nc3ccc(OC)c(OC)c3)ccc2CO)CC1 | 63.5* | -0.4 | 0.4 | 19.8 | 0.8 | 1.9
Cc1ccc(CNC(=O)C2CC(c3cccc([N+](=O)[O-])c3)=NO2)cc1 (stereo not drawn) | 4.0 | 7.2 | 1 | 75.1* | 0.2 | -0.7
CN(C)CC(O)COc1cc2ccccc2cc1C(=O)N1CCCCC1 (stereo not drawn) | 13.9 | -8.7 | 0.9 | 7.0 | 0.9 | -3.4
COC(=O)c1c(C)oc2ccc(NS(=O)(=O)c3cc(OC)ccc3OC)cc12 | 15.0 | 23.1 | 0.8 | 4.1 | 1 | -11.4
Cc1cc(C)c(S(=O)(=O)N2CCCCC2)c(C)c1N(C)S(=O)(=O)c1ccccc1 | 59.4* | 9.6 | 0.4 | 30.4 | 0.7 | 3.1
CC(Sc1nnnn1C)C(=O)Nc1ccc(Oc2ccccc2)cc1 (stereo not drawn) | 45.7 | 9.5 | 0.5 | 62.9* | 0.4 | -1.1
Cc1cc(C)nc(SCC(=O)N2CCC(C(N)=O)CC2)n1 | -3.4 | 11.1 | 1 | 0.0 | 1 | 12.8
